Screening results from PubChem BioAssay.
The list is not random: actives were taken first. Their share in the collection is about 12%.
PLK1 PBD inh: blocks phosphopeptide binding to human PLK1 polo-box domain; actives 2.8% (n = 360,000); Plk1 PBD binding of FITC phosphopeptide, fluorescence polarization; AID 720504; P53350; Potency, µM, hits mostly inhibitors; also: series mostly up to about 57 µM; nearly all actives have a fitted effect of over 65% in size
JMJD2A Tudor inh: JMJD2A Tudor domain (human) inhibition; Potency, µM (highest dose often 114 µM), most hits filed as inhibitors; actives 4.4% (n = 390,000); O75164; AlphaScreen JMJD2A-Tudor / H3K4me3 peptide binding; also: nearly all actives have a fitted effect of over 50% in size
G9a inh: G9a (human) methyltransferase inhibition. Q96KQ7. G9a H3K9 monomethylation, AlphaScreen, 2 h. Potency, µM (top dose mostly 102 µM), actives largely listed as inhibitors. actives 8.8% (n = 350,000); also: nearly all actives have a fitted effect of over 75% in size
Target sequence (Q96KQ7 913-1193 limits assumed): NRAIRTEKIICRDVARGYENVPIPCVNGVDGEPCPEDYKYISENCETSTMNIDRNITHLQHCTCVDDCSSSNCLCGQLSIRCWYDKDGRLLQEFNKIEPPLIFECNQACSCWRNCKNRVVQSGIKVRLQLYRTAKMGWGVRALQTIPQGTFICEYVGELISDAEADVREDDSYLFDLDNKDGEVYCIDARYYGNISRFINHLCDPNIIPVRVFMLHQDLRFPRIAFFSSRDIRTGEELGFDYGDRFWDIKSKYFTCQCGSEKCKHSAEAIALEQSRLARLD
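Signal arises when biotinylated H3K9 peptide, once monomethylated, bridges streptavidin donor and antibody-captured acceptor beads. Enzyme at 20 nM was preincubated 15 min with test compounds; peptide 500 nM and SAM 20 uM then reacted for 2 h.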
HP1b chromo inh: HP1-beta chromodomain-methylated histone interaction inhibition; P83916; actives 0.56% (n = 390,000); AlphaScreen HP1-beta / biotin-H3K9me3 peptide binding; AID 540317; Potency, µM (highest dose often 114 µM), hits mostly inhibitors; also: nearly all actives have a fitted effect of over 70% in size
Target sequence (P83916 whole entry, looked up): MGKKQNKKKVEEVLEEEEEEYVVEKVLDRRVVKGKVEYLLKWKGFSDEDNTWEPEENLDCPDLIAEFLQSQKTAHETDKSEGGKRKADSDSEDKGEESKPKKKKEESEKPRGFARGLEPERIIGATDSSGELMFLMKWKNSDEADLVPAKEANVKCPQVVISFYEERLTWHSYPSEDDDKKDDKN
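HP1-beta protein (50 nM final) preincubated 30 min at room temperature with biotinylated H3(1-18)K9me3 peptide (50 nM) in PBS pH 7.4, 0.01% Tween-20, then compound added for 30 min. AlphaScreen streptavidin donor/nickel chelate acceptor beads (10 ug/mL final), 30 min dark, luminescence read.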
BAZ2B block: inhibitors of human BAZ2B bromodomain; actives 4.4% (n = 360,000); AlphaScreen BAZ2B-H3K14Ac peptide displacement; Q9UIF8; Potency, µM (top dose mostly 114 µM), actives largely listed as inhibitors; also: nearly all actives have a fitted effect of over 60% in size
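Protein-peptide AlphaScreen: BAZ2B 50 nM, b-H3K14Ac 50 nM, 1x PBS pH 7.4 + 0.01% Tween-20. Preincubation 30 min RT; cpd 30 min RT (top 110 uM); beads 20 min RT, light-protected.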
Sfp PPTase inh: inhibitors of Bacillus subtilis Sfp phosphopantetheinyl transferase; Biochemical Sfp PPTase activity, qHTS; Potency, µM, usual class: inhibitors; actives 3.5% (n = 310,000);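 also: the enzyme is Sfp with the accession as filed and its product quenches rhodamine fluorescence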
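Step 1, compound plus 15 nM Sfp-PPTase, 15 min, room temperature. Step 2, add rhodamine-CoA (5 uM) and BHQ-2-YbbR (12.5 uM). Step 3, read 525/598 nm fluorescence at 0 and 30 min.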
TbPYK confirm: Trypanosoma brucei pyruvate kinase inhibition, cherry-pick confirmation. shares compounds with PLK1 PBD inh. recombinant TbPYK, Kinase-Glo ATP luminescence. Potency, µM (series often up to 76.9 µM), hits mostly inhibitors. actives 67% (n = 890). AID 720569; also: nearly all actives have a fitted effect of over 70% in size
TbPYK orthogonal: orthogonal confirmation of Trypanosoma brucei pyruvate kinase inhibitors | shares compounds with PLK1 PBD inh | recombinant TbPYK, ADP-Glo luminescence, 60 min | Potency, µM (doses to about 76.9 µM), usual class: inhibitors | actives 62% (n = 890); also: nearly all actives have a fitted effect of over 75% in size
Numbers stand for hits; 0 = inactive; ? = inconclusive; - = no result given; ! = not active in a repeat; [ ] = another dose, or the depositor's remark. Calls follow the shape of the dose curve; as a rule, active = well fitted curve in the direction sought with a large enough effect; inconclusive = small, poorly fitted or top-dose-only effect, or another doubt; inactive = no such curve, though single readings can be large; an effect the other way counts as inactive or inconclusive.

SMILES	PLK1 PBD inh	JMJD2A Tudor inh	G9a inh	HP1b chromo inh	BAZ2B block	Sfp PPTase inh	TbPYK confirm	TbPYK orthogonal
COc1cccc(C(c2sc3nc(C)nn3c2O)N2CCc3ccccc3C2)c1 (stereo unspecified)	?	20µM	4µM	50µM	0	32µM	20µM	25µM
Cc1onc(C(=O)Nc2sc3c(c2C(N)=O)CCCC3)c1[N+](=O)[O-]	11µM	?	-	?	?	25µM	16µM	18µM
CC(=O)OCCNc1cc(N2CCN(C)CC2)c2noc3c2c1C(=O)c1ccccc1-3	0	50µM	?	0	40µM	0	10µM	?
Cc1nc(Nc2nc3ccccc3o2)nc(C)c1C	30µM	?	0	0	0	0	0	0
O=C(N/N=C/c1ccc(N2CCOCC2)o1)c1cccc(C(F)(F)F)c1	0	?	8.9µM	0	0	3.5µM	?	35µM
Cc1ccccc1OCCNC(=S)Nc1ccccc1	0	0	0	0	0	0	-	-
C/C(Cn1nc([N+](=O)[O-])cc1C)=N\NC(=O)COc1c(Cl)cc(Cl)cc1Cl	0	0	0	0	0	0	0	0
O=C1C=CC(=O)N1CCCCCCN1C(=O)C=CC1=O	3.4µM	18µM	1.6µM	?	0	3.5µM	7.1µM	7.1µM
C#CCOCCOCCOCCNc1nc(N2CCN(C(=O)[C@H]([C@@H](C)CC)n3cc(CCC(=O)O)nn3)CC2)nc(N2CCN(C(=O)[C@H](CCCCN)n3cc(CC(C)O)nn3)CC2)n1 (stereo partly specified)	0	?	-	0	-	-	-	-
COc1cc2ccccc2cc1C(=O)N1CCCC(C(F)(F)F)C1 (stereo unspecified)	0	0	0[12.7 µM]	?	0	-	-	-
Cc1snc(SCC(=O)c2ccc([N+](=O)[O-])cc2)c1C#N	9.5µM	0[11.4 µM]	1.8µM	?	14µM	20µM	18µM	20µM
Cc1cc(N=Cc2c(O)ccc3cc(Br)ccc23)no1	5.3µM	1.8µM	1.4µM	?	0	0	18µM	7.1µM
COc1ccc(/C=C2\SC(c3ccc(C)cc3)=NC2=O)cc1OC	0	28µM	2.2µM	20µM	0	?	35µM	10µM
O=C(CC(=O)c1ccccc1)Nc1cccc([N+](=O)[O-])c1	0	-	-	-	-	-	-	-
COc1ccc(/C=C2/SC(c3ccc(C)cc3)=NC2=O)cc1OC	0	50µM	2.8µM	?	0	32µM	?	16µM
Cc1ccc(/C=C2\C(=O)Nc3ccccc32)o1	0	45µM	8.9µM	45µM	40µM	16µM	?	?
Cc1cc(C)nc(Sc2nc(Cl)nc(N(c3ccccc3)c3ccccc3)n2)n1	13µM	6.3µM	?	0	?	25µM	?	35µM
COc1ccc(S(=O)(=O)N(C(C)=O)c2ccc3oc(=O)sc3c2)cc1	0	?	7.1µM	0	0	10µM	?	16µM
Cc1ccc(S(=O)(=O)N2CCN(c3nc(C#N)nc4ccccc34)CC2)cc1	-	0	-	-	-	-	-	-
Cc1cc(C)nc(SC(C(=O)O)c2ccccc2)n1 (stereo unspecified)	?	0	0	0	0	0	-	-
Cc1nc(SCc2nc3c(C)cccc3[nH]2)c2oc3ccccc3c2n1	-	?	-	0	-	-	-	-
Cc1ccc(Cn2c3ccccc3c3cnn(CC(=O)N4CCCCCC4)c(=O)c32)cc1	-	0	0	0	0	-	-	-
CN(C)CC(O)COc1cccc(OCC(O)CN(C)C)c1 (stereo unspecified)	0	0	0[12.7 µM]	0	0	0	-	-
Cc1cc(C)c(C#N)c(SC2CCCCC2=O)n1 (stereo unspecified)	0	0	?	0	0	0	14µM	18µM
COc1ccc(SCC(Cc2ccccc2)N2CCN(CC(C)C)CCC2=O)cc1 (stereo unspecified)	-	0	-	0	-	0	-	-
CCOC(=O)c1cc(C(C)(C)C)nc(SC)c1C#N	0	0	0	0	0	0	-	-
